Screening data deposited in PubChem by National Center for Advancing Translational Sciences (NCATS).
Pf growth 96h = inhibits malaria parasite growth, 96 h; actives 6.9% (n = 320,000); P. falciparum luciferase reporter growth, 96 h; AID 504834; Potency, µM (series often up to 28.7 µM), inactives show at the top dose activity change, negative = inhibition, usual class: inhibitors; note: potency is the fitted concentration of half-maximal effect; % is set by controls: 0 for no effect and ±100 for the full control effect
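Parasite growth measured via integrated firefly luciferase reporter in P. falciparum. Infected erythrocytes at 2% hematocrit, 0.05% parasitemia final were treated 96 hours at 37 C under 5% CO2, and luminescence was read.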
Shiga inhibitor = Shiga toxin inhibition; Vero cells, Shiga toxin protein synthesis inhibition reporter; inhibition, % at 38.7 µM; actives 9.2% (n = 290,000); AID 2315; in the data active = inhibition mostly above about 28%, no sharp cut-off; inactive = mostly below about 43%; note: 0% is about no effect
Cycloheximide cs = counter-screen hit for Shiga toxin inhibitors, cycloheximide | AID 2314 | actives 12% (n = 300,000) | cell reporter, cycloheximide protein synthesis inhibition counterscreen | max response, %; in the data active = max response mostly above about 13%, no sharp cut-off; inactive = mostly below about 14%; note: read at 38.3 µM for the half of the compounds with a filed dose; 0% is about no effect
LASV entry inh = inhibitors of Lassa virus binding or cell entry | actives 1.2% (n = 300,000) | Lassa virus pseudotype entry inhibition, cell reporter | Potency, µM (doses to about 37.9 µM), for inactives: at the highest dose activity change, negative = inhibition, actives largely listed as inhibitors | AID 540256; calls by dose curve; tested in HEK293 cells; note: potency is the fitted concentration of half-maximal effect; % is set by controls: 0 for no effect and ±100 for the full control effect; nearly all actives have a fitted effect of over 50% in size
Pf growth 48h = inhibits P. falciparum growth in the first generation, 48 h. P. falciparum luciferase growth in erythrocytes, 48 h. Potency, µM (top dose mostly 28.7 µM), for inactives: top-dose activity change, negative = inhibition, actives largely listed as inhibitors. actives 5.9% (n = 310,000); note: potency is the fitted concentration of half-maximal effect; % is set by controls: 0 for no effect and ±100 for the full control effect
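Luminescence readout; reporter = integrated firefly luciferase in P. falciparum. RBC culture at 2% hematocrit, 0.1% parasitemia final, 37 C/5% CO2; decreased signal taken as growth inhibition.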
Marburg entry inh = Marburg virus entry inhibition. actives 1.8% (n = 300,000). Potency, µM (series often up to 37.8 µM), for inactives: at the highest dose activity change, negative = inhibition, usual class: inhibitors. Marburg virus pseudotyped entry inhibition, cell reporter; calls by dose curve; tested in HEK293 cells; note: potency is the fitted concentration of half-maximal effect; % is set by controls: 0 for no effect and ±100 for the full control effect
* marks the source's active call; other numbers are inactive results; ? = inconclusive; / = no result shown; + = active, no number; [ ] = dose if it differs, or a comment. The list is not random: actives were taken first. Their share in the collection is about 19%. Unless noted, calls come from the whole dose curve; as a rule, active = well fitted inhibition curve with a large enough effect; inconclusive = small, poorly fitted or top-dose-only effect, or another doubt; inactive = no such curve, though single readings can be large or run the other way.

SMILES	Pf growth 96h	Shiga inhibitor	Cycloheximide cs	LASV entry inh	Pf growth 48h	Marburg entry inh
C/C(=N\Nc1ccccn1)c1ccc(N2CCOCC2)cc1	75.9%	115.9*	41.5*	-13.1%[46.1 µM]	178.4%	12.6%[46.1 µM]
CCOC(=O)c1c(/N=C/N(C)C)sc2c1CCC2	21.1%	-6.6	-1.1	-13.8%	24.3%	?
CCCOc1ccc(NC(=O)CC2C(=O)OCC3CCCCN32)cc1 (stereo not drawn)	-17.4%	/	/	/	-6.1%	/
Oc1cc2c(cc1O)[C@H]1c3ccc(O)c(O)c3OC[C@@]1(O)C2	6.57µM*	/	/	0.1%	3.7µM*	?
C=CCn1cccc(C(=O)Nc2ccc(F)cc2)c1=O	97.5%	62.7*	38.5*	/	100.3%	/
COc1cc(/C=N/n2cnnc2)ccc1OC(=O)c1ccco1	6.4%	-21.8	7.6	/	7.3%	/
Cc1ccc(C)c2[nH]c(=O)c(CCNC(=O)c3ccc(S(=O)(=O)N4CCCC4)cc3)cc12	?	33.0	-0.9	/	11.7µM*	/
COc1cccc(C(=O)Nc2ccncc2)c1	20.3%	25.3	8.1	/	21.0%	/
Cc1ccc(N2CC(C(=O)N3CCN(Cc4ccc5c(c4)OCO5)CC3)CC2=O)cc1 (stereo not drawn)	?	-3.1	-1.9	-12.3%	-4.7%	5.7%[46.1 µM]
O=C(OCC(=O)N1CCOCC1)c1ccccc1O	87.1%	72.3*	28.6*	5.7%[46.1 µM]	71.0%	?
CCc1sc(C(=O)NCc2ccccc2)cc1C	20.4%	35.3	8.9	-4.0%	45.6%	10.9%[46.1 µM]
CC(/C=C/c1ccccc1)=N\Nc1nc(C)cc(C)n1	10.4µM*	44.0*	32.8*	22.9%	?	0.3%
Cc1cccc(NC(=O)NCc2ccc3[nH]c(C)cc3c2)c1	41.5%	50.0	21.2*	/	87.0%	/
CN(C)C(=O)c1cc(C(=O)c2ccc(C(F)(F)F)cc2)c[nH]1	153.4%	21.1	15.6*	/	/	/
Cc1ccccc1C1C(C#N)=C2NC(=O)c3c(sc4c3CCCCC4)N2C2=C1C(=O)CC(C)(C)C2 (stereo not drawn)	-0.3%	-7.0	-2.7	/	?	/
Cn1ncc(Cl)c1C(=O)NCc1cc(C(C)(C)C)n[nH]1	39.1%	-3.6	1.1	13.1%	-9.3%	?
Cc1cc(C)c(N=C2SCC(=O)N2Cc2ccco2)c(C)c1	24.3%	-11.2	-1.5	?	-2.7%	?
O=c1cc(CSc2ccc(Cl)cc2)[nH]c2[nH]n(-c3ccccc3)c(=O)c12	15.2%	22.5	1.3	11.0%	4.1%	-1.4%[46.1 µM]
COc1ccc(-c2c(C)nn3c(N)c(C#N)cnc23)cc1OC	0.329µM*	-5.0	15.1	-11.6%	0.415µM*	-27.2%[46.1 µM]
COc1ccc([N+](=O)[O-])cc1NC1C2CC3CC(C2)CC1C3 (stereo not drawn)	0.522µM*	28.3	-2.1	-17.6%	7.9%	-4.6%
N#Cc1ccc(-c2cccnc2)nc1SCC(=O)c1ccccc1	31.3%	82.2*	36.7*	6.8%	30.6%	?
CCOC(=O)C1=C(C)N=c2s/c(=C/c3ccc(OCC(=O)O)cc3)c(=O)n2C1c1ccc(OC)cc1OC (stereo not drawn)	1.17µM*	/	-1.0	/	0.465µM*	/
O=C1c2ccccc2S(=O)(=O)N1CC1CC(c2ccccc2Cl)=NO1 (stereo not drawn)	15.9%	+	85.9*	7.7%	124.2%	?
CCc1ccc(-c2nnn(CCC(=O)OC)n2)cc1	4.65µM*	48.4	19.4*	-20.7%	43.4%	?
CC(C)(C)c1cc(C(=O)N/N=C/c2ccc(O)cc2)n(-c2ccccc2)n1	-8.1%	-6.2	-1.8	?	9.28µM*	?
SMILES	Pf growth 96h	Shiga inhibitor	Cycloheximide cs	LASV entry inh	Pf growth 48h	Marburg entry inh
O=C(c1cccc(C(F)(F)F)c1)N1CCOC12CCN(c1ncc(C(F)(F)F)cc1Cl)CC2	?	-16.2	-1.7	?	?	?
CCC(C)(C)n1nnnc1C(c1cc2cc(C)cc(C)c2[nH]c1=O)N1CCCC1 (stereo not drawn)	?	19.4	-4.2	3.8%	5.86µM*	?
COc1ccccc1C(=O)Nc1cccc(C(=O)c2ccccc2)c1	43.7%	19.6	12.7*	/	-11.2%	/
Cc1cc(-c2nnc3n2N=C(c2ccccc2)CS3)n[nH]1	?	-2.4	2.1	-16.8%	-3.0%	0.0%[14.2 µM]
Cc1ccc(CN(Cc2ccccn2)C(=O)Nc2ccc(C)c(C)c2)cc1	?	-10.3	-3.9	?	?	?
CCOC(=O)c1csc(NC(C)=O)n1	?	28.1	28.1*	-1.2%[46.1 µM]	82.4%	?
CCc1nonc1NC(=O)c1oc2ccc(C)cc2c1C	?	45.5*	36.1*	29.5%[46.1 µM]	66.9%	?
Cc1ccc(-n2c(SCC(=O)N3CC(=O)Nc4ccccc43)nc3ccccc3c2=O)cc1	?	1.3	0.8	-15.4%	13.1µM*	?
COc1cc(/C=N/NC(=S)Nc2cccc(S(=O)(=O)N(C)C)c2)ccc1O	?	49.0*	29.8*	?	21.8%	?
O=C(c1ccco1)N1CCC(c2nc(-c3ccccc3Cl)no2)CC1	0.0%	26.6	13.5	1.7%	-5.1%	-0.4%
CCOc1ncccc1C(=O)Nc1ccc2nc(C)sc2c1	17.6%	50.3*	13.6*	?	-18.4%	?
Oc1ccc(/C=N/NC(=S)NCc2ccco2)cc1	136.7%	3.2	6.7	?	32.5%	0.0%
O=C1Nc2cc(S(=O)(=O)N3CCCC3)ccc2N2CCCC12 (stereo not drawn)	-16.6%	-11.7	3.7	-13.8%	16.5µM*	-7.3%
CC1CN(CCCCSc2ccccc2)CC(C)O1 (stereo not drawn)	4.3%	30.0	-3.7	/	0.0%	/
COc1cccc(NC2=CC(c3ccc(C(C)C)cc3)N(c3cccc(OC)c3)C2=O)c1 (stereo not drawn)	/	/	/	26.0%[46.1 µM]	/	0.4%[46.1 µM]
CCOc1ccc(CCNC(=O)COn2nnc3ccc(S(=O)(=O)N4CCOCC4)cc32)cc1OCC	9.28µM*	/	/	-12.9%	?	-10.9%[46.1 µM]
COC(CNC(=O)C(=O)Nc1ccc2c(c1)N(S(=O)(=O)c1cccs1)CCC2)OC	2.8%	/	/	-21.8%[46.1 µM]	?	-19.4%
CCCCC(=O)N/N=C/c1cc([N+](=O)[O-])ccc1N1CCOCC1	?	-9.2	1.0	4.4%	3.6%	?
COc1ccc(-c2oc3ccc(-c4cc(OC)c(OC)c(OC)c4)cc3c2-c2ccc(OC)nc2)cc1	3.29µM*	-1.6	-1.1	/	?	/
Cc1ccc(C)n1-c1cccc(C(=O)Nc2ccccc2)c1	?	36.7	17.5*	/	?	/
CC1CCCN(CCOCCSc2ccccc2)C1 (stereo not drawn)	?	-14.7	-4.3	?	-11.5%	?
